Bioassay records: PubChem BioAssay, National Center for Advancing Translational Sciences (NCATS)
This is a sample that favours compounds with a hit; in the whole collection about 12% have one here.
Sfp inh: Sfp phosphopantetheinyl transferase inhibition | Q9F4F7 | Potency, µM, for the others: largest response in the series, negative = inhibition, most hits filed as inhibitors | 310,000 tested, 3.5% active | AID 1490 | Biochemical Sfp PPTase activity, qHTS;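 further: the enzyme is Sfp with the accession as filed and its product quenches rhodamine fluorescence; 0% = enzyme reaction without inhibitor and -100% = no enzyme wells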
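Fluorescence-quenching assay with 15 nM Sfp, 5 uM rhodamine-CoA and 12.5 uM BHQ-2-labelled ybbR peptide in pH 7.6 Hepes/MgCl2 buffer. Enzyme was pre-incubated with compound for 15 min at room temperature. Rate was taken from the 30-min fluorescence change (525/598 nm).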
BAZ2B inh: blocks human BAZ2B; Q9UIF8; AlphaScreen BAZ2B-H3K14Ac peptide displacement; Potency, µM (top dose mostly 114 µM), for inactives: at the highest dose activity change, negative = inhibition, usual class: inhibitors; 360,000 tested, 4.4% active; AID 504333; further: on the % scale 0 is the no-effect control and ±100 the full control effect; nearly all actives have a fitted effect of over 60% in size
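BAZ2B 50 nM plus b-H3(5-23)K14Ac 50 nM, PBS pH 7.4/0.01% Tween-20, 30 min RT; compound added (max 110 uM), 30 min RT; streptavidin donor/Ni-chelate acceptor beads 10 ug/mL final, 20 min dark; AlphaScreen read.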
HP1b binding inh: blocks HP1-beta chromodomain binding to methylated histone tails | Potency, µM (titrated, usually from 114 µM), without a hit: at the highest dose activity change, negative = inhibition, most hits filed as inhibitors | 390,000 tested, 0.56% active | AlphaScreen HP1-beta / biotin-H3K9me3 peptide binding | AID 540317; further: nearly all actives have a fitted effect of over 70% in size
Target sequence (P83916 whole entry, looked up): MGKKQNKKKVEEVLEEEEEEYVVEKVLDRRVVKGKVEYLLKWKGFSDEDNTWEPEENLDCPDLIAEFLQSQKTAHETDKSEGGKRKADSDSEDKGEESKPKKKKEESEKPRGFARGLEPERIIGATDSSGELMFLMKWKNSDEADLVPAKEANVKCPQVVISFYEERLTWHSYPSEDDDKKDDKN
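HP1-beta protein (50 nM final) preincubated 30 min at room temperature with biotinylated H3(1-18)K9me3 peptide (50 nM) in PBS pH 7.4, 0.01% Tween-20, then compound added for 30 min. AlphaScreen streptavidin donor/nickel chelate acceptor beads (10 ug/mL final), 30 min dark, luminescence read.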
G9a block: inhibitors of human histone lysine methyltransferase G9a. AID 504332. G9a H3K9 monomethylation, AlphaScreen, 2 h. 350,000 tested, 8.8% active. Potency, µM (top dose mostly 102 µM), for the others: at the top dose activity, negative = inhibition, usual class: inhibitors. Q96KQ7; further: on the % scale 0 is the no-effect control and ±100 the full control effect; nearly all actives have a fitted effect of over 75% in size
Target sequence (Q96KQ7 913-1193 limits assumed): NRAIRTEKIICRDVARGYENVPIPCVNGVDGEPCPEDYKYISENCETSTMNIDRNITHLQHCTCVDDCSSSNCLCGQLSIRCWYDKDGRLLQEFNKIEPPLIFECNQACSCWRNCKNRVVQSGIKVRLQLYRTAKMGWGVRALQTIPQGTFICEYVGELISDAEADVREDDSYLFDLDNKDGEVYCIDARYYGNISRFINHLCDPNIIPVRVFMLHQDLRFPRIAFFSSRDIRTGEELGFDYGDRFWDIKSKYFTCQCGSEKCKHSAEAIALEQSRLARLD
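Step 1: enzyme (final 20 nM) with compound, 15 min RT. Step 2: substrate peptide 500 nM and SAM 20 uM, 2 h RT. Step 3: anti-H3K9me1 antibody and AlphaScreen beads, 10 min, then plate read.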
JMJD2A Tudor: inhibitors of human JMJD2A Tudor domain. O75164. AlphaScreen JMJD2A-Tudor / H3K4me3 peptide binding. Potency, µM (highest dose often 114 µM), for the others: at the highest dose activity change, negative = inhibition, hits mostly inhibitors. 390,000 tested, 4.4% active; further: on the % scale 0 is the no-effect control and ±100 the full control effect; nearly all actives have a fitted effect of over 50% in size
* hit, by the source's call; [ ] = dose if it differs, or a comment. The call rests on the fitted dose curve; in most records, active means well fitted curve in the direction sought with a large enough effect; inconclusive means small, poorly fitted or top-dose-only effect, or another doubt; inactive means no such curve, though single readings can be large; an effect the other way counts as inactive or inconclusive. Potency means the concentration at half of the fitted maximal effect.

What do the screens show for `CN(CCCCCCN(C)Cc1ccccc1O)Cc1ccccc1O`?
Sfp inh: inconclusive; BAZ2B inh: 50.1µM*; HP1b binding inh: inconclusive; JMJD2A Tudor: 20µM*

What do the screens show for `Cc1ccc(C)c(N2CCN(C(=O)NCc3noc4ccccc34)CC2)c1`?
BAZ2B inh: -2.7%; HP1b binding inh: 15.7%; G9a block: -2.6%[59 µM]; JMJD2A Tudor: -22.3%

What do the screens show for `Cc1ccc(NC(=O)CSc2nc3ccc(Br)cc3[nH]2)c(C)c1`?
BAZ2B inh: 2.5%; HP1b binding inh: 30.2%; G9a block: 8.91µM*; JMJD2A Tudor: -14.5%

Results for Cc1nnc(SCC(=O)Nc2cccc(S(=O)(=O)N3CCCCC3)c2)s1 ?
BAZ2B inh: -3.2%; HP1b binding inh: 12.7%; G9a block: 10.4%[2.33 µM]; JMJD2A Tudor: -11.5%

What do the screens show for `CCN(CC)S(=O)(=O)c1cccc(N=NC2=C(O)CCCC2=O)c1`?
Sfp inh: -3.3%; BAZ2B inh: inconclusive; HP1b binding inh: 22.8%; G9a block: inconclusive; JMJD2A Tudor: -26.6%

Results for COc1cccc(CNc2ccc3[nH]c(=O)[nH]c3c2)c1OCc1ccccc1Cl ?
Sfp inh: inconclusive; BAZ2B inh: 12.6µM*; HP1b binding inh: inconclusive; JMJD2A Tudor: 39.8µM*

How did Cc1ccc(C(=O)Nc2ncccc2O)o1 do in these assays?
BAZ2B inh: inconclusive; HP1b binding inh: -17.0%; G9a block: 6.0%[12.7 µM]; JMJD2A Tudor: 3.55µM*

Results for COc1c(O)c(=O)n2c3ccccc3c3ccnc1c32 ?
BAZ2B inh: 9.7%; HP1b binding inh: -10.0%; G9a block: inconclusive; JMJD2A Tudor: inconclusive

Results for COc1cc(CN2CCC(C(=O)N3CCCC(C)C3)CC2)cc(Br)c1O (stereo not drawn) ?
Sfp inh: -17.9%; BAZ2B inh: 22.4µM*; HP1b binding inh: inconclusive; G9a block: 7.94µM*; JMJD2A Tudor: inconclusive

Results for Brc1ccc(N=NNc2ccccc2)cc1 ?
Sfp inh: -5.8%; BAZ2B inh: 39.8µM*; HP1b binding inh: 34.4%; JMJD2A Tudor: -26.0%

Results for COc1ccc2[nH]c(=O)c(CN(Cc3ccccc3)Cc3nnnn3CC3CCCO3)cc2c1 (stereo not drawn) ?
Sfp inh: -2.0%; BAZ2B inh: -13.8%; HP1b binding inh: 18.8%; G9a block: 2.4%[59 µM]; JMJD2A Tudor: -20.2%

Results for Cn1c(O)c(N=NC(=O)Cc2c[nH]c3ccccc23)c2ccccc21 ?
HP1b binding inh: -10.6%; JMJD2A Tudor: inconclusive

Results for CCN(C(=O)COC(=O)c1cc(-c2ccc(C)o2)nc2ccccc12)C1CCS(=O)(=O)C1 (stereo not drawn) ?
Sfp inh: 20µM*; BAZ2B inh: -1.7%; HP1b binding inh: 5.3%; G9a block: 2µM*; JMJD2A Tudor: 89.1µM*

What do the screens show for `CCN(C(=O)CCn1cnc2onc(-c3ccc(F)cc3)c2c1=O)c1ccc(OC)cc1`?
BAZ2B inh: 8.0%[57.1 µM]; HP1b binding inh: 33.9%; G9a block: -7.9%[59 µM]; JMJD2A Tudor: -23.3%

How did O=C(O)c1cncc(Br)c1 do in these assays?
Sfp inh: 14.1%; BAZ2B inh: -1.1%; HP1b binding inh: 31.5%; G9a block: inconclusive; JMJD2A Tudor: 0.7%

Results for CCCCN(C(=O)C1CC(=O)N(CCc2ccc(OC)c(OC)c2)C1)c1c(N)n(CCCC)c(=O)[nH]c1=O (stereo not drawn) ?
BAZ2B inh: -22.7%; HP1b binding inh: 18.4%; G9a block: 15.8µM*; JMJD2A Tudor: -3.8%

Results for COc1cc(/C=C2/C(C)=C(C#N)c3nc(N)c(C#N)c(C)c32)ccc1OCC(=O)O ?
Sfp inh: inconclusive; BAZ2B inh: 44.7µM*; HP1b binding inh: -24.3%; JMJD2A Tudor: -5.3%[11.4 µM]

What do the screens show for `CCOc1ccccc1Nc1nnc(SCC(=O)Nc2nc(-c3ccc(OC)cc3)cs2)s1`?
Sfp inh: 7.7%; BAZ2B inh: -9.2%; HP1b binding inh: 32.8%; G9a block: 8.91µM*; JMJD2A Tudor: inconclusive

What do the screens show for `O=C(CNc1ccccc1)N/N=C/c1c(O)ccc2ccccc12`?
Sfp inh: 2.8%; BAZ2B inh: -1.2%; HP1b binding inh: 23.8%; G9a block: -13.3%; JMJD2A Tudor: -15.3%

What do the screens show for `Cc1cc(C)cc(-n2nnn(C3C/C(=N/NC(N)=S)C4OCC3O4)c2=S)c1` (stereo not drawn)?
Sfp inh: 56.2µM*; BAZ2B inh: -22.2%; HP1b binding inh: -15.4%; G9a block: 50.1µM*; JMJD2A Tudor: inconclusive

Results for CCOC(=O)N1CCC(N2Cc3cccc(C(=O)NCc4ccc(C)cc4)c3C2=O)CC1 ?
Sfp inh: -16.3%; BAZ2B inh: -11.8%; HP1b binding inh: 14.9%; G9a block: inconclusive; JMJD2A Tudor: -31.3%

How did CCCCCOc1ccc(Br)cc1/C(C)=N/NC1=NCCN1 do in these assays?
Sfp inh: inconclusive; BAZ2B inh: -24.1%; HP1b binding inh: 12.5%; G9a block: 8.91µM*; JMJD2A Tudor: -5.3%[11.4 µM]

How did COc1ccccc1N1CCN(C(=O)c2cc(-c3ccco3)on2)CC1 do in these assays?
Sfp inh: 1.5%; BAZ2B inh: -8.2%; HP1b binding inh: 2.9%; G9a block: 44.7µM*; JMJD2A Tudor: inconclusive

Results for Cc1ccc2c(c1)cc1c(=O)n(Cc3cccc(Cl)c3)nc(C)n12 ?
BAZ2B inh: 1.0%; HP1b binding inh: 43.2%; G9a block: 12.9%[59 µM]; JMJD2A Tudor: 8.7%

What do the screens show for `O=C(Cc1ccccc1)NNC(=O)Cc1ccccc1`?
Sfp inh: 5.8%; BAZ2B inh: -3.1%; HP1b binding inh: 29.9%; G9a block: -24.4%[59 µM]; JMJD2A Tudor: -20.3%[11.4 µM]

How did CCOC(=O)CC1=C(C(=O)OCC)C(c2cccnc2)C(C#N)=C(N)O1 (stereo not drawn) do in these assays?
Sfp inh: 12.3%; BAZ2B inh: -19.0%; HP1b binding inh: 31.4%; G9a block: 0.7%[59 µM]; JMJD2A Tudor: -5.8%

How did COc1ccc(CNC(=O)CCc2c(C)c3cc4c(C)coc4cc3oc2=O)cc1 do in these assays?
BAZ2B inh: -10.4%; HP1b binding inh: 22.4%; G9a block: -25.5%[59 µM]; JMJD2A Tudor: -18.4%

Results for CCc1cccc(C)c1NC(=S)NCc1ccccc1 ?
Sfp inh: 18.5%; BAZ2B inh: -7.7%; HP1b binding inh: 16.2%; G9a block: 32.2%[59 µM]; JMJD2A Tudor: -10.8%

Results for CC(C)CCNC(=O)NC(=O)COC(=O)/C=C/c1cc(Br)ccc1F ?
Sfp inh: 13.7%; BAZ2B inh: 16.4%; HP1b binding inh: -9.1%; G9a block: -10.4%; JMJD2A Tudor: 14.1µM*

Results for COc1ccccc1N1C(=O)CC(N2CCN(c3ccc([N+](=O)[O-])cc3)CC2)C1=O (stereo not drawn) ?
Sfp inh: 15.1%; BAZ2B inh: -23.5%; HP1b binding inh: 27.5%; G9a block: inconclusive; JMJD2A Tudor: -27.8%

How did CCCn1nnnc1NC(=O)c1cc(Br)ccc1OC do in these assays?
Sfp inh: 5.8%; BAZ2B inh: inconclusive; HP1b binding inh: 19.6%; G9a block: 25.1µM*; JMJD2A Tudor: -11.7%

What do the screens show for `CC(=O)Oc1ccc2occ(/C=N/c3cc(=O)[nH]c(=S)[nH]3)c(=O)c2c1`?
Sfp inh: -27.7%; BAZ2B inh: -29.3%; HP1b binding inh: -17.6%; G9a block: 11.2µM*; JMJD2A Tudor: -21.3%[11.4 µM]
